Consider 25 compounds from the supplement of paper PMC7380943.

The test system of assay [1] is CLZ3 (HCA2 human fibroblast dual HR-NHEJ reporter). The assay can be described thus: NHEJ repair efficiency (GFP+ cells) relative to control (log10 fold); higher = more non-homologous end joining. Particulars: 5 µM; doxycycline 0.5 ug/mL.
For assay [2] the test system is unchanged. The assay can be described thus: HR repair efficiency (tdTomato+ cells) relative to control (log10 fold); higher = more homologous recombination. Particulars: 5 µM; doxycycline 0.5 ug/mL.
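Throughout, for HR repair efficiency (tdTomato+ cells) relative to control: compound given one day before doxycycline, which switches on I-SceI endonuclease expression to create double-strand breaks within the integrated reporter.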
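Throughout, for NHEJ repair efficiency (GFP+ cells) relative to control: compound given one day ahead of doxycycline, which switches on I-SceI endonuclease to cut the chromosomally integrated reporter and create DSBs.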

Consider `O=C(O[C@@H]1Cc2c(O)cc(O)cc2O[C@@H]1c1ccc(O)c(O)c1)c1cc(O)c(O)c(O)c1` [Epicatechin Gallate], for which the “NHEJ repair efficiency (log10)” value in assay [1] was -0.236. In assay [2], the “HR repair efficiency (log10)” value was -0.0859.

As for `COc1cc(O)c(CC=C(C)C)c(O)c1C(=O)/C=C/c1ccc(O)cc1` [Xanthohumol], the “NHEJ repair efficiency (log10)” value in assay [1] was 0.0812. The “HR repair efficiency (log10)” value in assay [2] is 0.0483.

For the compound `CC(C)(O)CC[C@@H](O)C(C)(O)[C@H]1CC[C@@]2(O)C3=CC(=O)[C@@H]4C[C@@H](O)[C@@H](O)C[C@]4(C)[C@H]3CC[C@]12C` (stereo partly drawn) [Β-Hydroxyecdysone], the “NHEJ repair efficiency (log10)” value in assay [1] was -0.034. The “HR repair efficiency (log10)” value in assay [2] came out at 0.056.

In the case of `CC(=O)O[C@H]1CC(=O)OC(C)(C)[C@@H]2CC(=O)[C@]3(C)[C@H](CC[C@@]4(C)[C@@H](c5ccoc5)OC(=O)[C@H]5O[C@]543)[C@@]12C` [Nomilin], the “NHEJ repair efficiency (log10)” value in assay [1] was -0.276. In assay [2], the “HR repair efficiency (log10)” value is -0.226.

For the compound `O=C(/C=C/c1ccc(O)c(O)c1)O[C@@H]1C[C@](O)(C(=O)O)C[C@@H](O)[C@H]1O` [Chlorogenic Acid], the “NHEJ repair efficiency (log10)” value in assay [1] came to 0.0025. The “HR repair efficiency (log10)” value in assay [2] is -0.132.

Turning to `COc1c(O)cc2occ(-c3ccc(O)cc3)c(=O)c2c1O` [Tectorigenin], in assay [1], the “NHEJ repair efficiency (log10)” value was -0.0657. For the same compound, the “HR repair efficiency (log10)” value in assay [2] is -0.129.

With `CC(CCC(OC1OC(CO)C(O)C(O)C1OC1OC(CO)C(O)C(O)C1O)C(C)(C)O)C1CCC2(C)C3CC=C4C(CCC(OC5OC(COC6OC(CO)C(O)C(O)C6O)C(O)C(O)C5O)C4(C)C)C3(C)C(O)CC12C` (stereo not given) [Mogroside IV], the “NHEJ repair efficiency (log10)” value in assay [1] amounted to 0.0766. Moreover, the “HR repair efficiency (log10)” value in assay [2] is 0.171.

With `COc1cc(-c2oc3cc(O)cc(O)c3c(=O)c2O[C@@H]2O[C@H](CO)[C@@H](O)[C@H](O)[C@H]2O)ccc1O` [Isorhamnetin-3-O-Glucoside], in assay [1], the “NHEJ repair efficiency (log10)” value is -0.0722. For the same compound, in assay [2], the “HR repair efficiency (log10)” value is -0.00603.

For `CCCCC/C=C\C/C=C\CCCCCCCC(=O)O` [Linoleic Acid], in assay [1], the “NHEJ repair efficiency (log10)” value stood at 0.0448. Moreover, in assay [2], the “HR repair efficiency (log10)” value was -0.0026.

Regarding `NCCCC(=O)O` [γ-Aminobutyric Acid], the “NHEJ repair efficiency (log10)” value in assay [1] is -0.0944. Moreover, the “HR repair efficiency (log10)” value in assay [2] stood at 0.0562.

Turning to `COc1c(O)cc2c(c1O)C(=O)c1c(cc(C)c(O)c1OC)C2=O` [Aurantio-obtusin], the “NHEJ repair efficiency (log10)” value in assay [1] was 0.137. For the same compound, the “HR repair efficiency (log10)” value in assay [2] is 0.0361.

As for `CC1=C[C@]2(O)O[C@@]3(CC2=C(C)C)[C@@H](C)CC[C@@H]13` [Curcumenol], the “NHEJ repair efficiency (log10)” value in assay [1] is 0.129. The “HR repair efficiency (log10)” value in assay [2] worked out at 0.132.

In the case of `Nc1ncnc2c1ncn2[C@@H]1O[C@H](CO)C[C@H]1O` [Cordycepin], the “NHEJ repair efficiency (log10)” value in assay [1] was determined as 0.007. Moreover, the “HR repair efficiency (log10)” value in assay [2] was -0.139.

As to `COc1cc(C2Oc3cc([C@H]4Oc5cc(O)cc(O)c5C(=O)[C@@H]4O)ccc3OC2CO)ccc1O` (stereo not given in full) [Silymarin Ⅱ], the “NHEJ repair efficiency (log10)” value in assay [1] is -0.124. Also, the “HR repair efficiency (log10)” value in assay [2] was -0.127.

For `COc1cc(C2Oc3cc([C@H]4Oc5cc(O)cc(O)c5C(=O)[C@@H]4O)ccc3OC2CO)ccc1O` (stereo not given in full) [Silybin (Silymarin)], the “NHEJ repair efficiency (log10)” value in assay [1] came out at 0.131. Also, in assay [2], the “HR repair efficiency (log10)” value came out at 0.183.

Take `CC(C)[C@@H](C)/C=C/[C@@H](C)[C@H]1CC[C@H]2C3=CC=C4C[C@@H](O)CC[C@]4(C)[C@H]3CC[C@]12C` [Ergosterol]: the “NHEJ repair efficiency (log10)” value in assay [1] turned out to be 0.00511. For the same compound, the “HR repair efficiency (log10)” value in assay [2] is 0.141.

On to `O=C(/C=C/c1ccc(O)c(O)c1)O[C@H](Cc1ccc(O)c(O)c1)C(=O)O` [Rosmarinicacid], for which the “NHEJ repair efficiency (log10)” value in assay [1] is -0.275. Besides, the “HR repair efficiency (log10)” value in assay [2] is -0.328.

As for `O=C(O)c1ccc(O)c(O)c1` [3,4-Dihydroxybenzoic acid], the “NHEJ repair efficiency (log10)” value in assay [1] is 0.00743. Moreover, the “HR repair efficiency (log10)” value in assay [2] was -0.033.

`CC(/C=C/C=C(\C)C(=O)O[C@@H]1O[C@H](CO[C@@H]2O[C@H](CO)[C@@H](O)[C@H](O)[C@H]2O)[C@@H](O)[C@H](O)[C@H]1O)=C\C=C\C=C(C)\C=C\C=C(/C)C(=O)O[C@@H]1O[C@H](CO[C@@H]2O[C@H](CO)[C@@H](O)[C@H](O)[C@H]2O)[C@@H](O)[C@H](O)[C@H]1O` [Crocin]: the “NHEJ repair efficiency (log10)” value in assay [1] was -0.0374. In addition, the “HR repair efficiency (log10)” value in assay [2] is 0.0109.

Regarding `C=C[C@H]1[C@H](O[C@@H]2O[C@H](CO)[C@@H](O)[C@H](O)[C@H]2O)OC=C(C(=O)OC)[C@H]1CC(=O)O` [Secoxyloganin], the “NHEJ repair efficiency (log10)” value in assay [1] turned out to be 0.0169. In assay [2], the “HR repair efficiency (log10)” value is -0.19.

Turning to `O=C(C=Cc1ccc(O)c(O)c1)O[C@H]1[C@H](O)C[C@](O)(C(=O)O)C[C@H]1OC(=O)C=Cc1ccc(O)c(O)c1` [Isochlorogenic acid C], the “NHEJ repair efficiency (log10)” value in assay [1] was 0.118. Further, in assay [2], the “HR repair efficiency (log10)” value is 0.0227.

As to `COc1cc(C(=O)OCCCCNC(=N)N)cc(OC)c1O` [Leonurine], the “NHEJ repair efficiency (log10)” value in assay [1] is -0.042. Further, the “HR repair efficiency (log10)” value in assay [2] was 0.0155.

Regarding `CCCCCCC[C@H](O)CC(=O)CCc1ccc(O)c(OC)c1` [8-Gingerol], in assay [1], the “NHEJ repair efficiency (log10)” value is 0.00172. Moreover, the “HR repair efficiency (log10)” value in assay [2] turned out to be 0.0341.

Consider `COc1cc(O)c2c(=O)c3c(O[C@@H]4O[C@H](CO)[C@@H](O)[C@H](O)[C@H]4O)ccc(O)c3oc2c1` [Swertianolin], for which, in assay [1], the “NHEJ repair efficiency (log10)” value stood at 0.00276. For the same compound, the “HR repair efficiency (log10)” value in assay [2] amounted to 0.201.

With `COC(=O)c1ccccc1O[C@@H]1O[C@H](CO[C@@H]2OC[C@@H](O)[C@H](O)[C@H]2O)[C@@H](O)[C@H](O)[C@H]1O` [Gaultherin], in assay [1], the “NHEJ repair efficiency (log10)” value was -0.0565. In assay [2], the “HR repair efficiency (log10)” value is -0.122.
